# Bioassay records deposited in PubChem by National Center for Advancing Translational Sciences (NCATS).
# Pf growth 48h – Primary qHTS for delayed death inhibitors of the malarial parasite plastid, 48 hour incubation; AID 504832, 2011; P. falciparum luciferase growth in erythrocytes, 48 h; actives 5.9% (n = 310,000); Potency, µM (doses to about 28.7 µM), for the others: top-dose activity change, negative = inhibition, most hits filed as inhibitors; active = well fitted inhibition curve with a large enough effect; inconclusive = small, poorly fitted or top-dose-only effect, or another doubt; inactive = no such curve, though single readings can be large or run the other way; also: potency is read from the fitted curve at half-maximal effect; % is scaled to controls: 0 for no effect and ±100 for the full control effect
#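 Here the parasites carry a stable luciferase gene and grow inside erythrocytes in Albumax-based RPMI medium with compound for one erythrocytic cycle. Activity is scored as loss of luminescent signal.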
# Pf growth 96h – Primary qHTS for delayed death inhibitors of the malarial parasite plastid, 96 hour incubation; P. falciparum luciferase reporter growth, 96 h; Potency, µM (highest dose often 28.7 µM), for the others: at the top dose activity change, negative = inhibition, usual class: inhibitors; actives 6.9% (n = 320,000); AID 504834, 2011; active = well fitted inhibition curve with a large enough effect; inconclusive = small, poorly fitted or top-dose-only effect, or another doubt; inactive = no such curve, though single readings can be large or run the other way; also: potency is read from the fitted curve at half-maximal effect; % is scaled to controls: 0 for no effect and ±100 for the full control effect
#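 Luminescence readout: decreased luciferase signal marks inhibited growth of reporter-expressing P. falciparum in infected red cells (2% hematocrit, 0.05% parasitemia final), exposed to compound two generations (96 h, 37 C, 5% CO2).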
# Shiga toxin inh – A qHTS for Small Molecule Inhibitors of Shiga Toxin; Vero cells, Shiga toxin protein synthesis inhibition reporter; actives 9.2% (n = 290,000); inhibition, % at 38.7 µM; in the data active = inhibition mostly above about 28%, no sharp cut-off; inactive = mostly below about 43%; also: 0% is about no effect
# SARS PLP yeast – qHTS of Yeast-based Assay for SARS-CoV PLP. S. cerevisiae expressing SARS-CoV PLpro, growth rescue. Potency, µM (series often up to 32.9 µM), without a hit: at the highest dose activity, positive = growth rescue, usual class: activators. actives 0.19% (n = 330,000). AID 485353, 2010; also: potency is read from the fitted curve at half-maximal effect; 0% is about no effect; nearly all actives have a fitted effect of over 55% in size
# NS1 function inh – qHTS Assay for Inhibitors of Influenza NS1 Protein Function; actives 0.4% (n = 270,000); Potency, µM (doses to about 46.1 µM), without a hit: at the highest dose activity, positive = more growth; AID 2326, 2010; also: potency is read from the fitted curve at half-maximal effect; actives are rising curves; nearly all actives have a fitted effect of over 50% in size
#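 Growth recovery, yeast-based: influenza A NS1 expressed in S. cerevisiae causes slow growth, and suppressors are detected by OD600. The parent strain without NS1 is used as positive control.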
# CHX counter – Cycloheximide Counterscreen for Small Molecule Inhibitors of Shiga Toxin; max response, %; actives 12% (n = 300,000); cell reporter, cycloheximide protein synthesis inhibition counterscreen; in the data active = max response mostly above about 13%, no sharp cut-off; inactive = mostly below about 14%; also: read at 38.3 µM for the half of the compounds with a filed dose; 0% is about no effect
# Numbers without * were called inactive; ? = inconclusive; . = no result shown; + = active, no number; [ ] = another dose, or the depositor's remark. This is a sample that favours compounds with a hit; in the whole collection about 21% have one here. Unless noted, calls follow the shape of the full dose curve.
SMILES,Pf growth 48h,Pf growth 96h,Shiga toxin inh,SARS PLP yeast,NS1 function inh,CHX counter
CC(C)(C)c1ccc(C(=O)OCC(=O)N2CCC(c3ccccc3)=N2)cc1,-23.6%,?,.,4.6%,.,.
O=S(=O)(Nc1nc2c(s1)CCCC2)c1ccc(F)cc1,25.0%,.,54.7,-7.9%,-0.4%,21.3*
CC1CCCCN1CCNC(=O)c1ccc2c(=O)n(Cc3ccc(Cl)cc3)c(=S)[nH]c2c1 (configuration not stated),3.7µM*,8.2%,-3.2,0.5%,27.2%,1.4
O=C(COC(=O)c1cc(S(=O)(=O)N2CCCCC2)ccc1N1CCOCC1)NCCc1ccc(F)cc1,?,?,2.6,4.2%,?,-1.5
O=C1c2ccccc2C(=O)N1CSc1nnc(Nc2ccccc2F)s1,53.5%,14.7%,30.0,20.0%,12.8%,21.9*
O=C(C1CC1)N1CCc2cc(Br)cc(S(=O)(=O)NCCCN3CCCC3)c21,-1.5%,9.28µM*,-17.2,-1.5%,1.4%,-3.0
CC(C)CN(C(=O)COC(=O)c1cccn1C)c1c(N)n(Cc2ccccc2)c(=O)[nH]c1=O,-8.4%,11.5%,-4.0,-2.4%,0.6%,0.8
Cc1nc(SCc2nc3ccccc3[nH]2)c2oc3ccc(Br)cc3c2n1,.,.,.,1.8%,.,.
O=C(NCCc1ccccc1)c1ccc2c(c1)S(=O)(=O)c1cc(Cl)ccc1C2=O,?,-6.8%,.,2.2%,.,.
Cn1c(CCn2ccccc2=O)nc2cc(NC(=O)COc3ccccc3)ccc21,-1.0%,10.4µM*,17.6,-2.9%,-12.2%,29.4*
Cn1c(=O)c2c(nc(SCC(=O)c3ccccc3F)n2C)n(C)c1=O,51.9%,1.85µM*,-14.1,0.8%,7.9%,2.1
O=C(NNc1ccccc1[N+](=O)[O-])Nc1ccccc1,25.7%,.,-4.6,-2.3%,4.7%,14.9
CCC(=O)Nc1ccc2oc(-c3ccccc3Br)nc2c1,36.1%,-5.6%,122.0*,-26.0%,-153.7%,49.0*
COCCn1c(SCC(=O)NC2CC2)nnc1-c1ccco1,5.9%,24.3%,-10.5,-1.4%,-3.9%,-1.1
O=C(NCc1cccnc1)c1ccc(NC(=O)c2cccc([N+](=O)[O-])c2)cc1,?,?,26.0,-0.6%,-2.3%,-4.2
CC(C)(C)C(=O)O/N=C(\N)c1ccc(-c2csnn2)cc1,309.0%,276.3%,78.3*,-1.1%,0.3%,44.6*
COC(=O)C1CCCCN1C(=O)c1ccc2oc(Cc3ccccc3)nc2c1 (configuration not stated),-3.2%,8.4%,82.7*,-1.7%,-19.3%,66.9*
Cc1cc(C(=O)NCC(c2ccco2)N2CCCC2)c2ccccc2n1 (configuration not stated),?,10.4µM*,.,-2.5%,.,.
CCN(CC1CCCN(CCc2cccc(F)c2)C1)C(=O)c1cc2ccccc2o1 (configuration not stated),?,80.3%,10.7,0.8%,1.1%,9.1
O=C1NC(=O)C(c2cn(-c3ccccc3)nc2-c2ccc(F)cc2)N1 (configuration not stated),4.65µM*,?,-5.5,5.4%,10.7%,-2.9
Cc1nn(-c2ccccc2)nc1C(=O)Oc1cc(C(F)(F)F)nn1-c1ccccc1,0.37µM*,-29.2%,-2.4,6.3%,?,-2.3
COc1ccc(CCNC(=O)C2CCN(C(=O)c3ccc(Cl)cc3)CC2)cc1,?,-8.7%,-31.7,-4.6%,-11.5%,-2.0
CCc1cc(=O)n2[nH]c(-c3ccccc3)c(-c3ccccc3)c2n1,18.2%,1.4%,-2.6,0.3%,3.4%,1.9
COCCN1CN=C(NS(=O)(=O)c2ccc(C)cc2)NC1,-7.6%,-14.3%,-5.8,-1.6%,-3.6%,13.2
O=C(NCCS(=O)(=O)N1CCC2(CC1)OCCO2)c1ccc(F)cc1,-1.8%,40.3%,.,0.7%,.,.
SMILES,Pf growth 48h,Pf growth 96h,Shiga toxin inh,SARS PLP yeast,NS1 function inh,CHX counter
O=C(Cc1ccccc1)Nc1ccccc1C(=O)O,.,-11.8%,75.7*,4.8%,-5.0%,35.0*
COc1cccc(C(=O)c2sc(NC(C)C)nc2N)c1,?,?,51.3*,-4.7%,7.0%,36.2*
COc1ccc(C(=O)Nc2cccc(N(C)S(C)(=O)=O)c2)cc1OC,138.4%,75.1%,60.2*,-5.7%,7.2%[9.22 µM],25.5*
COc1ccccc1NC(=O)/C(=C\c1cccnc1)NC(=O)c1ccccc1,-12.3%,26.3%,10.7,14.7%,18.3%,-3.6
O=C(OCC1CC(c2ccccc2)=NO1)c1ccc(Br)cc1 (configuration not stated),10.7%,38.7%,5.3,-0.3%,-6.3%,-0.2
Cc1ccc(NC(=O)C=NOCC(=O)Nc2cc(C)cc(C)c2)cc1,.,.,.,-2.8%,.,.
COc1cccc(C(=O)NNC2OC(CO)C(O)C2O)c1 (configuration not stated),?,7.5%,69.3*,0.0%,.,30.8*
O=C(Nc1ccc(N2CCOCC2)nc1)c1cccs1,461.3%,181.8%,57.2*,2.9%,.,38.4*
CNC(=O)c1c[nH]c2ccc(S(=O)(=O)Nc3cccc(Cl)c3C)cc2c1=O,1.3%,?,.,-8.0%,.,.
CN(C)c1cccc(C(=O)Nc2cc(C(F)(F)F)ccc2-n2cnc3ccccc32)c1,11.7µM*,?,-7.1,-25.5%,13.3%,-1.8
Cc1cc(C)cc(NC(=S)NN)c1,?,?,21.9,-0.2%,5.6%,-1.0
COc1ccc(C2NC(=O)NC(C)=C2[N+](=O)[O-])cc1 (configuration not stated),4.7%,305.9%,-0.6,1.5%,27.2%,0.2
CCOc1ccc(S(=O)(=O)n2cc(F)c(=O)[nH]c2=O)cc1[N+](=O)[O-],-15.6%,?,3.0,-51.9%,-32.2%,-7.9
Cc1cc(C)c2oc(-c3ccc(C)c(NC(=S)NC(=O)c4cccs4)c3)nc2c1,74.3%,?,38.8*,-1.2%,12.4%,17.5*
CCOC(=O)C1CCN(S(=O)(=O)c2cccc3nonc23)CC1,7.5%,85.1%,15.3,7.4%,-4.3%,-2.8
COc1ccc(CN2CCSCC2)c(C)c1C,-2.0%,8.28µM*,-2.7,-3.5%,-11.0%,-2.9
CC(C)C(NC(=O)c1ccccc1)C(=O)OCC(=O)N1CCCC1 (configuration not stated),-22.0%,?,.,0.8%,.,.
O=C(CCCC[C@@H]1SC[C@H]2NC(=O)N[C@H]12)Nc1ccc(C(=O)O)cc1,.,.,-2.5,.,.,4.0
CCOC(=O)N1CCN(C(=O)c2ccc3c(=O)n(Cc4ccc(Cl)cc4)c(=S)[nH]c3c2)CC1,0.6%,56.8%,10.4,3.5%,19.6%,-1.7
COc1cccc(NC(=O)Nc2cccnc2)c1,40.5%,1.8%,5.8,-0.8%,-2.9%,13.8*
O=C(Nc1ccccc1F)c1ccncc1,20.2%,-6.5%,-10.7,-1.7%,2.2%,-1.3
Cn1cccc1C(=O)OCC(=O)NC(=O)NC1CCCCC1,30.7%,59.3%,63.5,0.1%,.,41.0*
